Percent Effect data for eleven molecules are collected here from ChEMBL document CHEMBL3988442, “University of Dundee, Small-Polar-MMV Screening Library” (2021).

Molecules are shown by their SMILES. For some of these results: Entries with a potency or affinity are not part of this list.

Design in all cases: scale not given: direction of the effect not stated beside the values
Test [1] has as its target Protein translocase subunit SecA (Escherichia coli (strain K12)) (UniProt P10408). Nature of the test: Assay to Identify E. coli SecA ATPase Inhibitors. The class given is functional. The conditions noted are these: 30 µM.
Test [2] addresses T1, Ubiquitin-activating enzyme e1, putative (Leishmania donovani (strain BPK282A1)) (UniProt E9BSI1).
T1 sequence (whole entry): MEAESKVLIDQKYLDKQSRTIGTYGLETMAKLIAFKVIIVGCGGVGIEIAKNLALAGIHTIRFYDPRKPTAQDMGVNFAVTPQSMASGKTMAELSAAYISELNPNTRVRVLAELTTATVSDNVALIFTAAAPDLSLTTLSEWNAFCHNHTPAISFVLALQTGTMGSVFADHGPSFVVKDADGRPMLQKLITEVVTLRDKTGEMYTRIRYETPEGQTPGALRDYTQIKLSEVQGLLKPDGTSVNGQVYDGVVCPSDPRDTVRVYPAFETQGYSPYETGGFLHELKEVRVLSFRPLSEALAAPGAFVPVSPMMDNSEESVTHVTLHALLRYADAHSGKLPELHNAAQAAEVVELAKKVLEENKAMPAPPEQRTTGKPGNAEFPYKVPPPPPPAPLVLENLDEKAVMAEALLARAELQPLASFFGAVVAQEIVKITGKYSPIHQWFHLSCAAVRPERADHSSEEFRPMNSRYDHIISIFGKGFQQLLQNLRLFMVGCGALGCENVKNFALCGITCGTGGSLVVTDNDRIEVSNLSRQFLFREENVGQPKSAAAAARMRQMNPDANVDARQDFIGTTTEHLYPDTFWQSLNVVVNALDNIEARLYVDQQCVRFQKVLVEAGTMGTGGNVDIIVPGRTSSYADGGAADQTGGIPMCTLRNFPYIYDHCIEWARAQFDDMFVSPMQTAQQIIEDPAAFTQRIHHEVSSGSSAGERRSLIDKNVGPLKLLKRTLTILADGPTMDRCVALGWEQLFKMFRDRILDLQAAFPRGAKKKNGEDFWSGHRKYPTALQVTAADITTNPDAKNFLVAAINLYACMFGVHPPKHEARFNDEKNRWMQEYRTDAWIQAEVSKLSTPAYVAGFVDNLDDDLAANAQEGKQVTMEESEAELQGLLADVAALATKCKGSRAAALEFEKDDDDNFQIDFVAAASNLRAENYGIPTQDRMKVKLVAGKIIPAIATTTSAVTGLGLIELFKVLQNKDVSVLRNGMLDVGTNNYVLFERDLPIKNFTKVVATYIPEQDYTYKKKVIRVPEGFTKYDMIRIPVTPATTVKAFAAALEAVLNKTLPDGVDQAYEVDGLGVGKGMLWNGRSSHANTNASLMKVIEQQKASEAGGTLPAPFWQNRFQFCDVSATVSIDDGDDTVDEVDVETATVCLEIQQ
Nature of the test: Leishmania donovani Ubiquitin Activating Enzyme (LdE1). The class given is functional. The conditions noted are these: 30 µM.

The target in test [3] is AMP-activated protein kinase, AMPK (Homo sapiens) (UniProt P54646+O43741+P54619+Q9UGJ0+Q9Y478+Q13131+Q9UGI9). Nature of the test: AMP-dependent Kinase enzyme assay. An in vitro enzyme assay that detects ADP turnover that is directly proportional to AMPK activity. This uses naive AMPK that is activated during the assay with MK-8722. The class given is functional. The conditions noted are these: 30 µM.

Test [4] has as its target Sialic acid-binding Ig-like lectin 9 (Homo sapiens) (UniProt Q9Y336). Nature of the test: Hs-Siglec9 ALPHAscreen SOP 20170721. The conditions noted are these: 10 µM.
The next test relates to Trypanosoma cruzi. Nature of the test: Trypanosoma cruzi phosphomannomutase and mannose-1-phosphate guanylyltransferase assay. The conditions noted are these: 10 µM. The class given is functional.
Test [5] addresses T2, Arginase-2, mitochondrial (Homo sapiens) (UniProt P78540).
T2 sequence (whole entry): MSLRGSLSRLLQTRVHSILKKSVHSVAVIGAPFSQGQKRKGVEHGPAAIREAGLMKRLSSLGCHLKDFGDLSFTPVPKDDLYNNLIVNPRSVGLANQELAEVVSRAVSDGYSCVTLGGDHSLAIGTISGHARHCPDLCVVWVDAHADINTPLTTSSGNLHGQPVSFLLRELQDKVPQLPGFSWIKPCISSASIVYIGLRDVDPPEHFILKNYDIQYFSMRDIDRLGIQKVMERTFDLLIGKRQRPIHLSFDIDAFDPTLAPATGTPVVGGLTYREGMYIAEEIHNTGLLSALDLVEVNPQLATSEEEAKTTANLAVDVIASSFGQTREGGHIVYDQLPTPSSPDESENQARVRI
Nature of the test: in vitro enzyme assay to detect the production of urea directly proportional to the activity of Arginase II. Note: in the data most compounds retested in dose-response had high values. The class given is functional. The conditions noted are these: 33.3 µM.

In test [6] the target is T3, Proteasome subunit beta (Trypanosoma cruzi) (UniProt O96673).
T3 sequence (whole entry): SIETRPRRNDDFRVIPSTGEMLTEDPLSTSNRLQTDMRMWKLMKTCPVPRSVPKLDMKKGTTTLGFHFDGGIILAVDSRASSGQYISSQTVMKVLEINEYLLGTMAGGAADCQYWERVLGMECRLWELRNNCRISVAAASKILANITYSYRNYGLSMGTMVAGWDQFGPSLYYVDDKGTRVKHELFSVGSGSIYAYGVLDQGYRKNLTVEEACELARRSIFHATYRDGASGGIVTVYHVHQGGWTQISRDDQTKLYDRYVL
Nature of the test: Trypanosoma cruzi proteasome chymotrypsin-like activity (TcProtChymo) assay. Note: in the data most compounds retested in dose-response had high values. The class given is functional. The conditions noted are these: 9.37 µM.

The species entered for a further test is Homo sapiens. Nature of the test: To identify inhibition of the IFN signalling (Jak-Stat) pathway via expression of an eGFP reporter gene under the control of an IFN-stimulated response element (ISRE) containing MxA promoter. The class given is functional. The conditions noted are these: 30 µM.
The target of test [7] is T4, Tyrosyl-tRNA synthetase, putative (Trypanosoma cruzi (strain CL Brener)) (UniProt Q4DSP6).
T4 sequence (whole entry): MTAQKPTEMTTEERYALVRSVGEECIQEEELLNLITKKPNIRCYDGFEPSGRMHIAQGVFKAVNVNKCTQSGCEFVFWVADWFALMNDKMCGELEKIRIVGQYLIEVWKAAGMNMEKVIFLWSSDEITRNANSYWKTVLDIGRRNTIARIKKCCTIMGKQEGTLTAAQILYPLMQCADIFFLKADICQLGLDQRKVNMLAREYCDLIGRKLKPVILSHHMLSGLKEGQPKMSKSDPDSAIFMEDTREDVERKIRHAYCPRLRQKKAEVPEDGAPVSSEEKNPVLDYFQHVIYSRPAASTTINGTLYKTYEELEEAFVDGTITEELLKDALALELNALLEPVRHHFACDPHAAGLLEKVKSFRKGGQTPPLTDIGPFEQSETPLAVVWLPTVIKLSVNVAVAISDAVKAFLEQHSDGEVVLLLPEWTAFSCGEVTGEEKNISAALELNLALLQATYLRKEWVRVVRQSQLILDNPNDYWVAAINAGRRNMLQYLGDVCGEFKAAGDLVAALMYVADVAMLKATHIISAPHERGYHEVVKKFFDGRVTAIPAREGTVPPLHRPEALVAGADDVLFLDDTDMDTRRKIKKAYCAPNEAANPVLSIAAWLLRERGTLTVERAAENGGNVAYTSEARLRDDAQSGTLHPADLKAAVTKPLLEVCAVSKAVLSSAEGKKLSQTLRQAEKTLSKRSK
Nature of the test: Trypanosoma cruzi tyrosyl tRNA synthetase (TcYRS) _High Tyrosine SOP. Note: in the data most compounds retested in dose-response had high values. The class given is functional. The conditions noted are these: 30 µM.

The target in test [8] is T4, Tyrosyl-tRNA synthetase, putative (Trypanosoma cruzi (strain CL Brener)). Nature of the test: Trypanosoma cruzi tyrosyl tRNA synthetase (TcYRS) SOP. The class given is functional. The conditions noted are these: 30 µM.
For test [9], the target named is Chromo domain-containing protein 1 (Saccharomyces cerevisiae (strain ATCC 204508 / S288c) (Baker's yeast)) (UniProt P32657). Nature of the test: ScCHD-1 Enzyme Inhibition Assay. Note: in the data most compounds retested in dose-response had high values. The class given is functional. The conditions noted are these: 30 µM.
Chain of Chromo domain-containing protein 1 (Saccharomyces cerevisiae (strain ATCC 204508 / S288c) (Baker's yeast)) (P32657 whole entry, the tested form may be a part): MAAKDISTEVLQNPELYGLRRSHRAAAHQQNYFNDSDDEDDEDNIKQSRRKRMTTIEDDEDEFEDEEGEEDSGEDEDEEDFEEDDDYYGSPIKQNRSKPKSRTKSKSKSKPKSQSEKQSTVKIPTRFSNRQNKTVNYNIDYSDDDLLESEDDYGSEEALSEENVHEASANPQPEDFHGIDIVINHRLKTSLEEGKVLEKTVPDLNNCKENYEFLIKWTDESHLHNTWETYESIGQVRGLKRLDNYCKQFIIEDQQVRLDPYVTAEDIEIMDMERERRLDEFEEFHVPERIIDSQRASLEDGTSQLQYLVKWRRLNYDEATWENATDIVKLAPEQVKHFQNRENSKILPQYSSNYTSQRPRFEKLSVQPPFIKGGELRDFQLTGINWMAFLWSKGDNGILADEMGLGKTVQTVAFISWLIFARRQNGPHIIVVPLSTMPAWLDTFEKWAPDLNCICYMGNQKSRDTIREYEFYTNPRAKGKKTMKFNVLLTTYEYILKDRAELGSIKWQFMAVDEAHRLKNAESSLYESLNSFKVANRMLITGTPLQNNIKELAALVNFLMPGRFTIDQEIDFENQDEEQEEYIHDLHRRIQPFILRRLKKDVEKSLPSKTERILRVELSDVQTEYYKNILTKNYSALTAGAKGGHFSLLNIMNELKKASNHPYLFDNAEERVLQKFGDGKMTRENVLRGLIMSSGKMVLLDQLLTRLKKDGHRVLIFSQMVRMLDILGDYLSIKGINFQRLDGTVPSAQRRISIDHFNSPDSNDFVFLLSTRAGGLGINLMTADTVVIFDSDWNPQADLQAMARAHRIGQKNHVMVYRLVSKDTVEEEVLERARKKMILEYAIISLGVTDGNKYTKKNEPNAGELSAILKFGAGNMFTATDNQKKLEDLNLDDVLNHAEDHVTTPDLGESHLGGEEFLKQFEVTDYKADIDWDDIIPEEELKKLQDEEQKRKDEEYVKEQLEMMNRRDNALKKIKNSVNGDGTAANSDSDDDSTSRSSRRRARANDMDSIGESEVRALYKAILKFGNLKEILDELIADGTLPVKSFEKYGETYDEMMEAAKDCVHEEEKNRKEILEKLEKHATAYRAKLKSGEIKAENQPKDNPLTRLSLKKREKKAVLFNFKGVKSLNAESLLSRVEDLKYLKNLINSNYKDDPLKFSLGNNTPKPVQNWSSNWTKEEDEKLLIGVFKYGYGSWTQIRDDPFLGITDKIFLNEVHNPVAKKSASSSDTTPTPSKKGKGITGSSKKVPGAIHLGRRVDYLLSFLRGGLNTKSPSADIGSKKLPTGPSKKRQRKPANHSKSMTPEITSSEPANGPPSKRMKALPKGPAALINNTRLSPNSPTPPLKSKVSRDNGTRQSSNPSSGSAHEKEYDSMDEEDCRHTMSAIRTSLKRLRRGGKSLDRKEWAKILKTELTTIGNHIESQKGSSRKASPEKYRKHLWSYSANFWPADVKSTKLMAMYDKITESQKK

Chain of Protein translocase subunit SecA (Escherichia coli (strain K12)) (P10408 whole entry): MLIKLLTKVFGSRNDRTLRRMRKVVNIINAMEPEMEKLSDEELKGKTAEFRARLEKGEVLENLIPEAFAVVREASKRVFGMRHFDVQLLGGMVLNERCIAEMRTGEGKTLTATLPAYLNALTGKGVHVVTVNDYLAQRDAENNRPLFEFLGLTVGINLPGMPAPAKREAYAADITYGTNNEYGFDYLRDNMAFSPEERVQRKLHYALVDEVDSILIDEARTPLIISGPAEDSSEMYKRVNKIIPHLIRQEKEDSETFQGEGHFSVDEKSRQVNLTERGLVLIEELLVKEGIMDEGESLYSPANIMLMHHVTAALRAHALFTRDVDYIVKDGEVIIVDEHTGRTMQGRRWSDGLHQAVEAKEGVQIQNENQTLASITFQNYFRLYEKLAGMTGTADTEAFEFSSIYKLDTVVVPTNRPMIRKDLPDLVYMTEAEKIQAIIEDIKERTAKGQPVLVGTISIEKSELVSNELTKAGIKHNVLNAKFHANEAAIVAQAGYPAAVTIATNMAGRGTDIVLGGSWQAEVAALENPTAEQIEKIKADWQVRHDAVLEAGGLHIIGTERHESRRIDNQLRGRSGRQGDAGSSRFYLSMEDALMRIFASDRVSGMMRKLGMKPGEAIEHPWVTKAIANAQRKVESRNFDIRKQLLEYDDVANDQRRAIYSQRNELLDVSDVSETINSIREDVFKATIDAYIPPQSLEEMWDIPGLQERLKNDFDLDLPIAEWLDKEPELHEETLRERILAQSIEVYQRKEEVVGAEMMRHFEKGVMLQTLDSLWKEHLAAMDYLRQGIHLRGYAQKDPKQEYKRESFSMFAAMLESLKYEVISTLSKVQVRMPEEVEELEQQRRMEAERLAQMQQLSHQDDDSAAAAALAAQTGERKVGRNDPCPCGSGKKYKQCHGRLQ
Chain of Sialic acid-binding Ig-like lectin 9 (Homo sapiens) (Q9Y336 whole entry): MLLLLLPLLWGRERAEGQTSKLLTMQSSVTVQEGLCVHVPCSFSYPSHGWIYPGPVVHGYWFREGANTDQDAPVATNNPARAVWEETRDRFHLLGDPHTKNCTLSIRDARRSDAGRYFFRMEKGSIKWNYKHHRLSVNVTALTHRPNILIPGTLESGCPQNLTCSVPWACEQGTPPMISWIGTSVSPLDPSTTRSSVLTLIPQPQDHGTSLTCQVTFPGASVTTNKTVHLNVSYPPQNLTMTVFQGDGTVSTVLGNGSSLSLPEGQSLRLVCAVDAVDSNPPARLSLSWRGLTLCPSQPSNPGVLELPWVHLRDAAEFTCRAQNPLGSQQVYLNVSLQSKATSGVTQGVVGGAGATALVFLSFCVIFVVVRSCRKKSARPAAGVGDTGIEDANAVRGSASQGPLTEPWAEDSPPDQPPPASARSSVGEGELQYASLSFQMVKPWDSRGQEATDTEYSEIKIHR

For `Cc1noc2nc(C3CCN(Cc4cccnc4)CC3)cc(C(F)F)c12`, the Percent Effect in test [1] is -3.07%; in test [2] it was 1.35%; in [3], 4.19%; in test [4] it was 1.16%; in the test with Trypanosoma cruzi, -6.32%; in test [5], -1.16%. Moreover, the Percent Effect in [6] was 2.03%; in the test listed under Homo sapiens, 25.1%; in test [7], 2.15%; in [8] it was 3.9%; in [9] it was 1.36%.

For the molecule `Cc1cc(C(=O)N2CC[C@H](OCC3CC3)[C@@H]2Cc2cccnc2)no1`, the Percent Effect in test [1] is -2.54%; in test [2], 0%; in test [3] it was 0.886%; in test [4], -3.88%; in the test with Trypanosoma cruzi it was 0.772%; in test [5], -36.4%. Also, the Percent Effect was 4.79% in [6]; -3.71% in the test filed under Homo sapiens; -1.04% in [7]; -2.5% in [8]; -5.62% in test [9].

For the molecule `O=C(NCC1CC1)[C@H]1C[C@H]2OCC[C@H]2N(CCc2ccccc2)C1`, the Percent Effect was -3.05% in [1]; 2.7% in test [2]; 0.431% in [3]; -3.87% in test [4]; -5.96% in the test on Trypanosoma cruzi; -1.59% in test [5]. The Percent Effect in test [6] was 16.4%; in the test filed under Homo sapiens, 0.915%; in [7], 2.16%; in test [8], 5.13%; in test [9] it was -1.91%.

Take `O=C(CN1CCC(c2cccc(F)c2)C1)NCc1ccco1` (stereo unspecified): the Percent Effect in [1] was -1.81%; in [2] it was 21.1%; in [3] it was 4.1%; in test [4] it was -1.87%; in the test on Trypanosoma cruzi, 6.01%; in [5], -1.53%. For the same molecule, the Percent Effect in test [6] is 14.4%; in the test filed under Homo sapiens, 27.6%; in test [7] it was 7.35%; in [8], 24.4%; in test [9], -8.76%.

For the molecule `Cc1ccc(CNC(=O)Nc2nnc(C)s2)cn1`, the Percent Effect in test [1] is -1.62%; in test [2], 23.7%; in test [3], 1.54%; in [4], -3.95%; in the test with Trypanosoma cruzi, 1.03%; in test [5], 2.16%. The Percent Effect in [6] was 15.1%; in the test listed under Homo sapiens, 1.76%; in test [7] it was 8.37%; in test [8], 25.9%; in test [9] it was -9.14%.

Consider `CN(CCO)Cc1nnc(C2CCN(C3CCCCC3)CC2)n1C`, for which the Percent Effect is -3.52% in test [1]; 8% in test [2]; 0.423% in [3]; -0.412% in [4]; -3.41% in the test with Trypanosoma cruzi; 2.08% in test [5]. For the same molecule, the Percent Effect is 18.1% in test [6]; 10.8% in the test filed under Homo sapiens; 2.73% in test [7]; 11.1% in test [8]; -6.36% in test [9].

With `O=C1[C@@H]2CCN(Cc3ccoc3)C[C@@H]2OCCN1Cc1cccnc1`, the Percent Effect was -4.73% in [1]; 13.3% in [2]; 6.25% in test [3]; 5.81% in test [4]; -2.76% in the test with Trypanosoma cruzi; -0.699% in test [5]. Moreover, the Percent Effect is 11.4% in [6]; -11.6% in the test filed under Homo sapiens; 4.25% in [7]; 1.28% in test [8]; 1.76% in test [9].

Consider `CCN(Cc1nc2c(cnn2C)c(=O)[nH]1)c1cccc(Cl)c1`, for which the Percent Effect in test [1] was -2.52%; in test [2], 10.4%; in test [3], 4.11%; in test [4] it was -5.62%; in the test with Trypanosoma cruzi, 1.27%; in [5] it was 0.632%. Besides, the Percent Effect in test [6] was 14.3%; in the test listed under Homo sapiens, 16.2%; in test [7], 1.91%; in test [8] it was 14.1%; in test [9], -9.43%.

On to `O=C(CCn1cncn1)NC1(c2cccc(Br)c2)CCC1`, for which the Percent Effect in [1] was -3.55%; in test [2], 20.8%; in test [3], 1.67%; in test [4], 13.7%; in the test on Trypanosoma cruzi it was 3.44%; in test [5] it was 1.38%. In addition, the Percent Effect was 10.5% in [6]; -1.82% in the test listed under Homo sapiens; 3.23% in test [7]; 16.1% in test [8]; -9.17% in test [9].

For the molecule `CC(C)(C)c1n[nH]c(C2CN(C(=O)c3cc(Cl)c[nH]3)CCO2)n1` (stereo unspecified), the Percent Effect was -6.35% in [1]; 15.8% in test [2]; 3.14% in [3]; 10.4% in test [4]; 3.99% in the test with Trypanosoma cruzi; -5.92% in test [5]. The Percent Effect in test [6] is 17.2%; in the test filed under Homo sapiens, -3.03%; in test [7], 2.13%; in [8] it was 15.6%; in test [9] it was -6.65%.

As for `Cc1cccc(CN2C(=O)CC[C@@H]3[C@H]2CCN3CC2CCOCC2)n1`, the Percent Effect is -3.19% in test [1]; 16% in [2]; 1.45% in test [3]; -4.46% in test [4]; 2.36% in the test on Trypanosoma cruzi; 0.699% in test [5]. The Percent Effect in [6] was 14%; in the test filed under Homo sapiens, -19.1%; in test [7], 5.32%; in test [8], 11.5%; in test [9], -4.59%.
